Results reported in PubChem BioAssay AID1347420 (Sanford-Burnham Center for Chemical Genomics, 2020).
Screen size: about 1,300 compounds; about 980 (75%) were called active. Roughly 4% stayed inconclusive and do not appear here. Some of the results follow.

These molecules were tested against Sulfhydryl oxidase 1 (Homo sapiens) (UniProt O00391) (assay: inhibition of human sulfhydryl oxidase QSOX1 – biochemical, HyperBlu H2O2 luminescence, HTS, primary screen (AID 1347420; also: values above 100% were filed as inconclusive)). Settings: recombinant QSOX1, HyperBlu H2O2 luminescence, at 12.5 µM, active compounds read high; active = any value above zero unless noted.
Sulfhydryl oxidase 1 (Homo sapiens), sequence (O00391 whole entry, looked up): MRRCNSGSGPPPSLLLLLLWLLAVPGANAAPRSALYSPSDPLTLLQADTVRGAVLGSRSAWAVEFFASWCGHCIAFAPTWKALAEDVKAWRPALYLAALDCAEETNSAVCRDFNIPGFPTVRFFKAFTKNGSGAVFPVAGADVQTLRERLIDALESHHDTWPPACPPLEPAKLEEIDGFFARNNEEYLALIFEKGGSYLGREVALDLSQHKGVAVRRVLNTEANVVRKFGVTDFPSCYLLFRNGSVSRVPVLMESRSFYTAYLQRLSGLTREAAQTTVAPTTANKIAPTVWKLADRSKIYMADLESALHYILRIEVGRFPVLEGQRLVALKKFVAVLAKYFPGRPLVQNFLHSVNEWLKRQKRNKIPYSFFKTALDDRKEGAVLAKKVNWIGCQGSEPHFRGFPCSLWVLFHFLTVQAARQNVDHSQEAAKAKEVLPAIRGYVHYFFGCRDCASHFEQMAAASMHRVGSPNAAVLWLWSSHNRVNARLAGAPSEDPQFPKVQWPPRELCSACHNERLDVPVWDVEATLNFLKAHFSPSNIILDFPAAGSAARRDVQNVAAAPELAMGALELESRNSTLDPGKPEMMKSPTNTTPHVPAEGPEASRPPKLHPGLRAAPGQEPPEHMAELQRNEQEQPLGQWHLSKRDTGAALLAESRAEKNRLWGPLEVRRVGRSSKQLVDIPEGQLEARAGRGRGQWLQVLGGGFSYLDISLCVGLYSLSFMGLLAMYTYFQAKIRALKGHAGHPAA

Compound	inhibition
CC(NC(C)(C)C)C(=O)c1cccc(Cl)c1 (configuration not stated)	0.2% [setting not given] (active)
CCCCC/C=C\C/C=C\C/C=C\C/C=C\CCCC(=O)NCC(=O)O	3.4% (active)
COc1ccc2c(c1)C13CCCCC1C(C2)N(C)CC3 (configuration not stated)	11.3% [setting not given] (active)
CC(=O)c1c(O)c(C)c(O)c(Cc2c(O)c3c(c(C(=O)/C=C/c4ccccc4)c2O)OC(C)(C)C=C3)c1O	59.1% (active)
O=C(O)CC[N+](=O)[O-]	12% [setting not given] (active)
CC[C@@H](C(N)=O)N1CCCC1=O	12.2% [setting not given] (active)
CN1CC[C@@]2(C)c3cc(OC(=O)Nc4ccccc4)ccc3N(C)[C@@H]12	41.8% (active)
CS(=N)(=O)CC[C@H](N)C(=O)O (some centres not stated)	-10.8% (inactive)
CN1C2CCC1CC(OC(=O)c1cc(Cl)cc(Cl)c1)C2 (configuration not stated)	5.4% (active)
CC(N)Cc1c[nH]c2ccc(O)cc12 (configuration not stated)	79% [setting not given] (active)
COC(=O)[C@@H](N)CCCN=C(N)N[N+](=O)[O-]	-8.2% (inactive)
CC(N)[C@H](O)c1ccc(O)c(O)c1 (some centres not stated)	57.3% [setting not given] (active)
NC(N)=NOCCC(N)C(=O)O (configuration not stated)	8.2% (active)
c1ccc2cc(CC3=NCCN3)ccc2c1	11% [setting not given] (active)
C=CCN1CCC23c4c5ccc(O)c4O[C@H]2C(=O)CC[C@@]3(O)C1C5 (some centres not stated)	19.6% [setting not given] (active)
CCCN(CCC)[C@@H]1CCc2cccc(O)c2C1	2.9% (active)
CCCCc1ccc(C(=O)O)nc1	5.9% (active)
CN(N=O)c1ccc(O)c(O)c1	9% (active)
CN(C(=O)Cc1ccc(Cl)c(Cl)c1)C(CN1CCCC1)c1cccc(OCC(=O)O)c1 (configuration not stated)	-2.6% (inactive)

Compound	inhibition
O=C1CCCN1CC#CCN1CCCC1	12.7% [setting not given] (active)
CCCCCCC(C)(C)c1ccc([C@@H]2C[C@H](O)CC[C@H]2CCCO)c(O)c1	3.2% [setting not given] (active)
CCCCCCCCCCCCCC(=O)O[C@@H]1[C@@H](C)[C@@]2(O)[C@@H](C=C(CO)C[C@@]3(O)C(=O)C(C)=C[C@@H]23)C2C(C)(C)[C@@]21OC(C)=O (some centres not stated)	-11.5% (inactive)
O=C(CCCN1CCC2(CC1)C(=O)NCN2c1ccccc1)c1ccc(F)cc1	7.6% [setting not given] (active)
CC(=O)OCC1=C(C(=O)O)N2C(=O)[C@@H](NC(=O)CCC[C@@H](N)C(=O)O)[C@H]2SC1	-10.7% (inactive)
Clc1cnc(Oc2ccc(Oc3ncc(Cl)cc3Cl)cc2)c(Cl)c1	10.6% [setting not given] (active)
C#CCOC(=O)C1=CCCN(C)C1	17.9% (active)
CC(C)NP(=O)(NC(C)C)OP(=O)(NC(C)C)NC(C)C	-1.6% (inactive)
Cc1sc2ccccc2c1CC1=NCCN1	9.6% (active)
N[C@@H](CCl)C(=O)O	8.8% (active)
NC1CC1c1ccccc1 (configuration not stated)	14.9% (active)
CN1CCc2cccc(Cl)c2CC1	1.7% (active)
N[C@@]1(C(=O)O)CC[C@@H](C(=O)O)C1	12.2% (active)
CCCN(CCC)C1CCc2cccc(O)c2C1 (configuration not stated)	5.5% (active)
Cc1o[nH]c(=O)c1CC(N)C(=O)O (configuration not stated)	11.9% (active)
CC(O)(CS(=O)(=O)c1ccc(F)cc1)C(=O)Nc1ccc(C#N)c(C(F)(F)F)c1 (configuration not stated)	13.7% [setting not given] (active)
CN1CC[C@@]2(C)c3cc(O)ccc3N(C)C12 (some centres not stated)	52.2% (active)
CC[C@@]1(O)C(=O)OCc2c1cc1n(c2=O)Cc2cc3ccccc3nc2-1	17.6% [setting not given] (active)
CC1(C(=O)O)C2CCC(O2)C1(C)C(=O)O (configuration not stated)	-0.6% (inactive)

Compound	inhibition
O=C1/C(=C/c2ccccc2)C[C@@]2(O)[C@H]3Cc4ccc(O)c5c4[C@@]2(CCN3CC2CC2)[C@H]1O5	32.8% [setting not given] (active)
CN(N=O)c1cc(O)ccc1O	56% (active)
Cc1nccc2c1[nH]c1ccccc12	8.6% [setting not given] (active)
CO[C@H]1CC=C2CCN3CCC4=C(CC(=O)OC4)[C@]23C1	0.7% (active)
CC[C@@H](CO)NC(=O)[C@@H]1C=C2c3cccc4c3c(cn4C)C[C@H]2N(C)C1	9.7% [setting not given] (active)
O=[N+]([O-])c1ccc2nc(N3CCNCC3)ccc2c1	15.5% (active)
Oc1ccc2c3c1O[C@H]1c4oc5ccccc5c4C[C@@]4(O)C(C2)N(CC2CC2)CCC314 (some centres not stated)	18.4% [setting not given] (active)
C/C(O)=C(\C#N)C(=O)Nc1cc(Br)ccc1Br	-6.8% (inactive)
CC(=O)NCCc1c[nH]c2ccccc12	35.3% [setting not given] (active)
Cc1ncc(CNC(=O)N(CCCl)N=O)c(N)n1	13.2% (active)
NC(=O)COc1c(F)cc(SCCNS(=O)(=O)c2ccccc2)cc1F	-12.8% (inactive)
C[C@@H]1O[C@@H](O[C@H]2C[C@@H](O)[C@]3(CO)[C@H]4[C@H](O)C[C@]5(C)[C@@H](C6=CC(=O)OC6)CC[C@]5(O)[C@@H]4CC[C@]3(O)C2)[C@H](O)[C@H](O)[C@H]1O	2.5% [setting not given] (active)
OC1CCCCC1N1CCC(c2ccccc2)CC1 (configuration not stated)	6.2% [setting not given] (active)
NC(CP(=O)(O)O)C(=O)O (configuration not stated)	2.2% (active)
C#CCN[C@H](C)Cc1ccccc1	8.8% [setting not given] (active)
C[C@]12CCC3C(CC[C@H]4C[C@H](O)CC[C@]34C)C1CC[C@@H]2C(=O)CO (some centres not stated)	5.6% (active)
Nc1ccc(CCN2CCN(c3cccc(C(F)(F)F)c3)CC2)cc1	27.1% (active)
c1ccc(C2CC2)c(OCC2=NCCN2)c1	21.8% (active)
CC(C)c1cccc(C(C)C)c1O	16.7% (active)
